The whole screen tested about 65,000 compounds, of which about 450 (0.69%) were called active. What follows is part of a selection rich in actives, with near analogues and random picks from the rest. A number with no mark means an inactive call.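 The calls were made as follows: active = HER2 level under 5% of the carrier-only control; inconclusive = no clear call, values can overlap the other calls; inactive = the rest.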

The target of the experiment is Receptor tyrosine-protein kinase erbB-2 (Homo sapiens) (UniProt P04626). As to the kind of experiment: reducers of endogenous HER2 protein levels – SKBR-3 cells, AlphaScreen, 66K library, primary screen (AID 645).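 Also: 100% = DMSO carrier and 0% = 500 nM PU-H71 HSP90 inhibitor; lower value means stronger loss of Her2 protein.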 To be noted: SKBR-3 HER2 protein level, 18-24 h, at 10 µM, hits give low values.
Chain of Receptor tyrosine-protein kinase erbB-2 (Homo sapiens) (P04626 whole entry, looked up): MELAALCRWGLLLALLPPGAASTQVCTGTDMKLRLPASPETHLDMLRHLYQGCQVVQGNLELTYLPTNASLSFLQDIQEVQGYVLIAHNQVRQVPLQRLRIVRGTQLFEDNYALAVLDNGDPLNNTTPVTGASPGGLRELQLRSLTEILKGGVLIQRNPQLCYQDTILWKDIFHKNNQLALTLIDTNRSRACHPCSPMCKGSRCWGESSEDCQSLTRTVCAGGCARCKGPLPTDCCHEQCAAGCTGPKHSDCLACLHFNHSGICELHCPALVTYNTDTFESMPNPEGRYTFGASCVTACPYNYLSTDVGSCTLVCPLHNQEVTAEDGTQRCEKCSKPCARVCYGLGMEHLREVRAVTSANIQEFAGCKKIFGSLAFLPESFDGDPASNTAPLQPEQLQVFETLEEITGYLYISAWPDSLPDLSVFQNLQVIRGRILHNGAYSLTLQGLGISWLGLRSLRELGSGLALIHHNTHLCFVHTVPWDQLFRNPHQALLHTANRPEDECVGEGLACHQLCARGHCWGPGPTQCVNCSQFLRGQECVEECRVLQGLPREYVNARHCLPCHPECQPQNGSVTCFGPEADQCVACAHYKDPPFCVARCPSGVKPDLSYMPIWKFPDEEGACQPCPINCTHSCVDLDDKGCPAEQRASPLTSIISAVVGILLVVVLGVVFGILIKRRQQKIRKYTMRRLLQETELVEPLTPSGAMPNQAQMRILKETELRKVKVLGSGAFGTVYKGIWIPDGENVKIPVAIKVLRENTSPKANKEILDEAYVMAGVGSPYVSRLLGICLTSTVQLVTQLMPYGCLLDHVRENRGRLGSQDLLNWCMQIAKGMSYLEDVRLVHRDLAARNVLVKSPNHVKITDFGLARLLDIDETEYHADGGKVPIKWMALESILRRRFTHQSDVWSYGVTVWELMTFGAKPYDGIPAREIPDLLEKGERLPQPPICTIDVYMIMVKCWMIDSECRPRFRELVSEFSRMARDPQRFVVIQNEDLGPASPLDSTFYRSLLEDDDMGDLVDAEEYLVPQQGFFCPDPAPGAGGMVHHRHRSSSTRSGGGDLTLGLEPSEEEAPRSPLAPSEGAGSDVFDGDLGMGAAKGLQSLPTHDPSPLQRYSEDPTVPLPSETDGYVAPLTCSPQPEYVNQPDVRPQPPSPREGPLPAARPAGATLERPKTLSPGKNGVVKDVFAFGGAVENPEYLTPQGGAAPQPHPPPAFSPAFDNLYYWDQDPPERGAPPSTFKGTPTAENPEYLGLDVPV
As to `CC(=NCC1CCCO1)c1c(O)n(-c2ccccc2)c(=O)[nH]c1=O` (stereo not given), the HER2 level % of control was -16.3% (active).

For `Cc1ccc(Cn2nnnc2CN2CCC(n3nnc4ccccc43)CC2)cc1`, the HER2 level % of control is 69.1%.

Take `CC(=O)N1CN2CN(C(C)=O)CC(C(=O)c3ccc(Br)cc3)(C2)C1`: the HER2 level % of control is 119%.

Consider `CCC(=NCCCO)c1c(O)n(-c2ccc(OC)cc2)c(=O)[nH]c1=O`, for which the HER2 level % of control was 92.7%.

Consider `CC(=O)c1c(O)n(C2CCCCCC2)c(=O)[nH]c1=O`, for which the HER2 level % of control is 69.8%.

(Values after PubChem BioAssay AID645 (SRMLSC, 2007).)
